# Source: the supplement of paper PMC10503962
# Tested on: Trichuris muris adult worms
# Experiment: mean motility score (Paragon pixel variance) of adult worms (arbitrary units); higher = more motile worms, i.e. less anthelmintic effect; extreme values may be limits of the assay
# Conditions: 100 µM; 24 h
# Protocol: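 Primary ex vivo screen of 409 approved drugs against adult Trichuris muris worms: one worm per well in RPMI-1640 with penicillin/streptomycin, 100 µM drug in 1% DMSO, 37 °C, 5% CO2 for 24 h. Motility was recorded with INVAPP (200-frame movies) and scored with the Paragon pixel-variance algorithm. Values are means of triplicate wells run on three occasions; levamisole was the positive control and DMSO the negative control.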
row,SMILES,mean motility score
1,CCCN1C[C@H](CSC)C[C@@H]2c3cccc4[nH]cc(c34)C[C@H]21.CS(=O)(=O)O [pergolide mesylate],3150
2,C=CCN1CC[C@]23c4c5ccc(O)c4O[C@H]2C(=O)CC[C@@]3(O)[C@H]1C5.Cl [naloxone hydrochloride],3870
3,C#C[C@]1(O)CC[C@H]2[C@@H]3CCC4=CC(=O)CC[C@]4(C)[C@H]3CC[C@@]21C [ethisterone],1590
4,CN(C)C(=O)Oc1ccc[n+](C)c1.[I-] [pyridostigmine iodide],2610
5,CN1C[C@H](C(=O)N[C@]2(C)O[C@@]3(O)[C@@H]4CCCN4C(=O)[C@H](Cc4ccccc4)N3C2=O)CC2c3cccc4[nH]cc(c34)C[C@H]21.CS(=O)(=O)O (some centres undefined) [dihydroergotamine methanesulfonate],1730
6,COc1cc([C@@H]2c3cc4c(cc3[C@H](O)[C@H]3COC(=O)[C@H]23)OCO4)cc(OC)c1OC [podofilox],3650
7,CC[C@H]1[C@H]2CC3[C@@H]4N(C)c5ccccc5[C@]45C[C@H]([C@@H]2C5O)N3[C@@H]1O (some centres undefined) [ajmaline],1790
8,CN(C)C(=O)Oc1cccc([N+](C)(C)C)c1.COS(=O)(=O)[O-] [neostigmine methylsulfate],1600
9,C#CCN(C)[C@H](C)Cc1ccccc1.Cl [selegiline hydrochloride],2950
10,CC(C)N(CCC(C(N)=O)(c1ccccc1)c1ccccn1)C(C)C (centres undefined) [disopyramide],1630
11,CNC(=O)Oc1ccc2c(c1)[C@]1(C)CCN(C)[C@@H]1N2C [physostigmine],3170
12,"N[C@@H](Cc1cc(Br)c(O)c(Br)c1)C(=O)O [3,5 dibromotyrosine]",3040
13,CC(C)C[C@H]1C(=O)N2CCC[C@H]2[C@]2(O)O[C@](NC(=O)C3C=C4c5cccc6[nH]c(Br)c(c56)C[C@H]4N(C)C3)(C(C)C)C(=O)N12.CS(=O)(=O)O (some centres undefined) [bromocriptine methanesulfonate],2300
14,Cl.O=C(CCCN1CCC(n2c(=O)[nH]c3ccccc32)CC1)c1ccc(F)cc1 [benperidol hydrochloride],3960
15,CC[C@@H](CO)NC(=O)[C@@H]1C=C2c3cccc4[nH]cc(c34)C[C@H]2N(C)C1.O=C(O)/C=C\C(=O)O [methylergonovine maleate],2650
16,[O-][n+]1ccccc1S [pyrithione],3120
17,COc1ccc(CCN2CCC(Nc3nc4ccccc4n3Cc3ccc(F)cc3)CC2)cc1 [astemizole],0
18,COc1ccc(C(CN(C)C)C2(O)CCCCC2)cc1.Cl (centres undefined) [venlafaxine hydrochloride],1570
19,COc1cc2c(c(OC)c1OC)-c1ccc(OC)c(=O)cc1[C@@H](NC(C)=O)CC2 [colchicine],1420
20,CN(C)C(=O)Oc1cc(OC(=O)N(C)C)cc(C(O)CNC(C)(C)C)c1.Cl (centres undefined) [bambuterol hydrochloride],1410
21,C[N+](C)(C)CCCCCCCCCC[N+](C)(C)C.[Br-].[Br-] [decamethonium bromide],2280
22,C[C@H](N)[C@H](O)c1ccc(O)c(O)c1 [levonordefrin],2110
23,CCOP(=O)(OCC)Oc1ccc([N+](=O)[O-])cc1 [paraoxon],0
24,O=C1CC[C@@]2(O)[C@H]3Cc4ccc(O)c5c4[C@@]2(CCN3CC2CC2)[C@H]1O5 [naltrexone],3530
